Molecules are shown by their SMILES. Screen size: about 310,000 compounds; about 1,500 (0.48%) were called active. This is one part of a sample in which actives are shown more often than they occur. Unmarked numbers belong to inactive results.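 The calls were made as follows: active = binding more than 3 SD below its plate's average and above zero; inconclusive = below that plate limit but binding exactly zero; inactive = the rest.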

Sequence of Desmoglein-3 (Homo sapiens) (P32926 whole entry, looked up, the tested form may be a part): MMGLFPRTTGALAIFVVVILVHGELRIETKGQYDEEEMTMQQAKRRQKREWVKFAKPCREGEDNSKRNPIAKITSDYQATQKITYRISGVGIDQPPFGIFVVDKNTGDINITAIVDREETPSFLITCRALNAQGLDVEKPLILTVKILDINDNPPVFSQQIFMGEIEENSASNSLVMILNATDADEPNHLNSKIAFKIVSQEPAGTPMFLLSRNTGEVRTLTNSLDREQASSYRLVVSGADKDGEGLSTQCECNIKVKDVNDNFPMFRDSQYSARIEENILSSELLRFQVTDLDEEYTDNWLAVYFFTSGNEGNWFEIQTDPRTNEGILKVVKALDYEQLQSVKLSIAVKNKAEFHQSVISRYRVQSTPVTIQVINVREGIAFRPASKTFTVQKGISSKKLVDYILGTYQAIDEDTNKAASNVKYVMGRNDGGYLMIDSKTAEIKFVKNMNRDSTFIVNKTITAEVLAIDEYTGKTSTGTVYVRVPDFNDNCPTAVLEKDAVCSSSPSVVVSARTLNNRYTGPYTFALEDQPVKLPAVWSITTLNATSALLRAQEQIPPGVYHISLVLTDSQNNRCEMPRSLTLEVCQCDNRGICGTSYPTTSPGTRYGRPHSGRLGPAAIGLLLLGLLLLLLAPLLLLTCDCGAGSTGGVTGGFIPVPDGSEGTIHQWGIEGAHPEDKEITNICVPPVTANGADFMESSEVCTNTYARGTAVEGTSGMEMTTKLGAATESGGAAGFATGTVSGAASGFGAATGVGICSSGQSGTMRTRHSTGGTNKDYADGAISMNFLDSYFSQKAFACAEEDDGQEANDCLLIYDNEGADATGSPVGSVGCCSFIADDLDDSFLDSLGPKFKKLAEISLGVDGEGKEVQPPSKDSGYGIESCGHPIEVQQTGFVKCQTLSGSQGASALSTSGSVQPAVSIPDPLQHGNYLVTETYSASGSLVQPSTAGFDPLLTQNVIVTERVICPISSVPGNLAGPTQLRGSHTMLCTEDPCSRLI

This experiment addresses Desmoglein-3 (Homo sapiens) (UniProt P32926). Briefly: inhibitors of pemphigus antibody binding to DSG3, primary screen, biochemical, bead-based, flow cytometry, scFv-GFP (AID 588358).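 Also: hits lower antibody fragment binding to DSG3.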 The settings on record: DSG3-coupled beads, scFv-anti-DSG3-GFP binding, at 10 µM, active compounds read low.
With `c1ccc(CCNC2CCCCCC2)cc1`, the binding (percent of control) is 68.9% (active). Then `Cc1ncoc1C(=O)NCC1=C(c2cccc3ccccc23)C[C@@H]2CC[C@H]1N2Cc1ccco1`, with 108%; and `c1cc2c(cc1CCNC1CCCCCC1)OCO2`, with 97.2%; and `OC(CNC1CCCCC1)c1ccccc1` (stereo not given), with 107%. To `CN1CCC[C@@H]1CCO[C@](C)(c1ccccc1)c1ccc(Cl)cc1` belongs 102%.

Source of the values: PubChem BioAssay AID588358 (NMMLSC, 2011).
